# Shiga inhibitor: A qHTS for Small Molecule Inhibitors of Shiga Toxin; Vero cells, Shiga toxin protein synthesis inhibition reporter; inhibition, % at 38.7 µM; actives 9.2% (n = 290,000); in the data active = inhibition mostly above about 28%, no sharp cut-off; inactive = mostly below about 43%; also: 0% is about no effect
# Pf growth 48h: Primary qHTS for delayed death inhibitors of the malarial parasite plastid, 48 hour incubation; AID 504832, 2011; Potency, µM (series often up to 28.7 µM), for the others: at the top dose activity change, negative = inhibition, actives largely listed as inhibitors; P. falciparum luciferase growth in erythrocytes, 48 h; actives 5.9% (n = 310,000); also: potency is read from the fitted curve at half-maximal effect; % is scaled to controls: 0 for no effect and ±100 for the full control effect
#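 Here the parasites carry a stable luciferase gene and grow inside erythrocytes in Albumax-based RPMI medium with compound for one erythrocytic cycle. Activity is scored as loss of luminescent signal.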
# CHX counter: Cycloheximide Counterscreen for Small Molecule Inhibitors of Shiga Toxin; actives 12% (n = 300,000); cell reporter, cycloheximide protein synthesis inhibition counterscreen; max response, %; in the data active = max response mostly above about 13%, no sharp cut-off; inactive = mostly below about 14%; also: read at 38.3 µM for the half of the compounds with a filed dose; 0% is about no effect
# Sm TGR block: qHTS Assay for the Inhibitors of Schistosoma Mansoni Peroxiredoxins | Schistosoma mansoni thioredoxin glutathione reductase (TGR), Q962Y6 | purified TGR, DTNB reduction, TNB absorbance 405 nm | Potency, µM (doses to about 114 µM), inactives show at the highest dose activity change, negative = inhibition, actives largely listed as inhibitors | actives 3% (n = 360,000); also: potency is read from the fitted curve at half-maximal effect; % is scaled to controls: 0 for no effect and ±100 for the full control effect; nearly all actives have a fitted effect of over 60% in size
#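 Kinetic colorimetric format: TGR-catalysed, NADPH-driven DTNB reduction monitored via TNB absorbance. Enzyme dispensed at 20 nM; compound exposure 15 min at room temperature before reaction start.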
# NS1 inh: qHTS Assay for Inhibitors of Influenza NS1 Protein Function; Potency, µM (series often up to 46.1 µM), for the others: top-dose activity, positive = more growth; actives 0.4% (n = 270,000); calls by dose curve; also: potency is read from the fitted curve at half-maximal effect; actives are rising curves; nearly all actives have a fitted effect of over 50% in size
#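 Recovery from NS1-induced slow growth read by OD600 in budding yeast switched to galactose assay medium (pH 6.0, -URA) at 1:100 dilution. Compound 23 nl per well; the matching strain lacking NS1 serves as control.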
# Pf growth 96h: Primary qHTS for delayed death inhibitors of the malarial parasite plastid, 96 hour incubation; AID 504834, 2011; P. falciparum luciferase reporter growth, 96 h; actives 6.9% (n = 320,000); Potency, µM (top dose mostly 28.7 µM), without a hit: top-dose activity change, negative = inhibition, actives largely listed as inhibitors; also: potency is read from the fitted curve at half-maximal effect; % is scaled to controls: 0 for no effect and ±100 for the full control effect
#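 Two-generation exposure (96 h) targets delayed-death phenotype. Reporter parasites carrying integrated firefly luciferase, in red cells at 2% hematocrit and 0.05% parasitemia final, kept at 37 C, 5% CO2; luminescence loss indicates inhibition.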
# The depositor's hits bear a star; ? = inconclusive; . = no result shown; + = active, no number; [ ] = remark or other dose. Compounds with a hit are over-represented: about 21% of the library has one in this group of screens. Unless noted, calls follow the shape of the dose curve; as a rule, active = well fitted curve in the direction sought with a large enough effect; inconclusive = small, poorly fitted or top-dose-only effect, or another doubt; inactive = no such curve, though single readings can be large; an effect the other way counts as inactive or inconclusive.
SMILES,Shiga inhibitor,Pf growth 48h,CHX counter,Sm TGR block,NS1 inh,Pf growth 96h
CC(C)c1cc(C(=O)NC2CCCCC2)no1,10.7*,258.9%,35.4*,-1.0%,4.3%,-14.3%
COc1ccc(Cc2nc3ccc(C(=O)NCCc4cccc(C)n4)cc3o2)cc1,-8.2,?,3.0,-16.9%,-11.9%,0.0%
COc1cc(NC(=O)c2ccc(C)cc2C)ccc1NC(=O)c1cccs1,21.0,16.4%,27.2,-3.5%,1.5%,70.4%
c1csc(-c2noc(COc3ccc4c(c3)CCCC4)n2)c1,89.2*,77.5%,41.1*,-13.5%,-6.5%,?
CCN(CC)CCOc1ncnc2c1oc1ccccc12,-6.2,24.6%,-3.8,-0.9%,-2.2%,1.7%
CC(=O)c1ccc(NC(=O)C2CC(=O)N(C(C)C)C2)cc1 (stereo unspecified),-6.7,5.0%,-0.4,1.2%,5.5%,31.1%
COc1ccc(-c2csc(/C=C/c3ccc4c(c3)OCO4)n2)cc1OC,28.0,9.3%,7.2,-3.4%,8.8%,0.0%
CO[C@@H]1[C@@H](OC2OC(C)C(OC3CC(C)(O)C(OC(=O)CC(C)C)C(C)O3)C(N(C)C)C2O)[C@@H](CC=O)C[C@@H](C)C(=O)/C=C\C2O[C@H]2C[C@@H](C)OC(=O)C[C@H]1OC(C)=O (stereo partly specified),.,6.75µM*,.,.,.,0.757µM*
Cc1[nH]c2ccccc2c1/C=N/NC(=O)CNC(=O)c1ccco1,-27.2,-0.5%,-2.0,-6.0%,-2.1%,12.0%
Nc1c(C(=O)CSc2nnnn2-c2ccc(O)cc2)c(=O)[nH]c(=O)n1C1CC1,.,37.4%,.,0.9%,.,?
COC(=O)c1cc(Cl)c(NC(=O)c2ccc(F)cc2)cc1OC,-5.0,21.1%,2.5,2.5%,-0.3%,9.28µM*
CC[n+]1c(/C=C/C=C/c2ccc(N(C)C)cc2)sc2ccccc21,-3.8,-10.6%,-3.2,?,-72.9%,4.6%
Cc1ccc(NC(=O)CCN2C(=O)c3ccccc3Sc3ncccc32)c(Cl)c1,.,.,.,11.1%,.,.
CCOC(=O)c1ccc(Nc2nc(C)cc(C)n2)cc1,-1.4,-29.3%[0.00184 µM],6.3,11.5%,0.3%,18.4%
CC(=O)Nc1ccc(/C=C/C(=O)c2ccc3c(c2)OCCO3)cc1,45.2*,-29.1%,23.5*,0.0%,-16.1%,?
CCCc1cc(N2CCN(c3ccccc3F)CC2)n2cnnc2n1,.,.,.,0.0%,.,.
CC(=O)Nc1ccc(-c2csc(NCc3ccco3)n2)cc1,44.1*,161.8%,48.1*,-21.6%,23.3%,0.0%
O=C(CCNS(=O)(=O)c1ccc(Br)cc1)NC1CCCCC1,-10.3,?,-0.9,8.9%,.,3.4%
CC(C)(C)NC(=O)NC(=O)COc1ccccc1C#N,+,144.2%,65.7*,1.1%,2.4%,84.7%
CN1/C(=C\C(=O)C[n+]2ccc(C(=O)c3ccccc3)cc2)C(C)(C)c2ccccc21,12.2,2.08µM*,-0.3,-8.8%,.,7.38µM*
O=C(c1ccccc1)c1nn(-c2ccccc2)c2nnc(Cc3ccccc3)c(=O)n12,15.0,10.4µM*,1.4,-1.3%,2.1%,10.4µM*
O=C(NCc1ccccc1)C(=O)NCC1COc2ccccc2O1 (stereo unspecified),3.5,1.4%,-2.5,-4.0%,-0.1%,13.7%
Cc1ccc(-c2cc(N)nc(-c3ccccc3)c2)cc1,60.4*,-14.8%,27.5*,-5.1%,-17.3%,-21.3%
Cc1ccc(S(=O)(=O)Nc2c(C(=O)O)[nH]c3ccccc23)c(C)c1,9.5,15.5%,-1.0,-16.7%,12.3%,30.1%
O=c1[nH]c(=O)n(Cc2ccccc2)c(O)c1/C=N/NCCO,-1.6,?,-2.7,-7.7%,6.2%,-13.3%
SMILES,Shiga inhibitor,Pf growth 48h,CHX counter,Sm TGR block,NS1 inh,Pf growth 96h
Cc1ccc(S(=O)(=O)Nc2nc3ccccc3nc2Nc2cccc(S(=O)(=O)N3CCCC3)c2)cc1,-2.6,?,-3.3,12.6%,3.5%,?
Cc1ccc(CNC(=O)c2ccc(N3CCC4(CC3)CC(c3ccccc3)=NO4)c(NC(=O)c3ccco3)c2)cc1,-9.6,?,-2.2,-1.4%,29.3%,1.04µM*
Fc1cccc(Cl)c1CN1CCN(c2nc3ccccc3s2)CC1,159.1*,65.8%,53.1*,-2.9%,-12.3%,128.8%
Cc1ccc(S(=O)c2snnc2C)cc1 (stereo unspecified),-6.0,.,-1.9,-33.8%,2.1%,-15.0%
O=c1c(Cl)c(N2CCN(S(=O)(=O)c3ccccc3)CC2)cnn1-c1ccccc1,-7.7,-0.4%,6.4,0.2%,-0.9%,165.6%
CN(Cc1ccccc1)C(=O)COc1cc(Cl)ccc1Cl,17.0,?,7.4,1.9%,-3.4%,-27.0%
O=C(C1CC(=O)N(C2CCCCC2)C1)N1CCC2(CC1)OCCO2 (stereo unspecified),31.6,20.2%,13.4*,-2.0%,-3.5%,-8.8%
COc1ccnc(NCc2cccnc2)c1C#N,-14.5,1.6%,-2.5,13.9%,-5.2%,8.4%
Cc1cccc(N2CCN(C(=O)C3CCN(S(=O)(=O)N4CCOCC4)CC3)CC2C)c1 (stereo unspecified),4.5,-14.9%,-5.0,48.2%,.,-21.3%
Cc1ccc(C)n1-c1cc([N+](=O)[O-])ccc1-n1ccnc1,-2.3,11.7µM*,0.7,-1.7%,-1.2%,?
Cc1cc(C(=O)Nc2ccccc2[N+](=O)[O-])cs1,-2.0,-6.2%,9.2,-24.9%,0.8%,58.4%
S=C(c1cn(CCOc2ccccc2)c2ccccc12)N1CCCC1,19.8,11.7µM*,4.6,0.5%,-11.9%,?
Cc1cccc(-c2nc3c4ccccc4nc(N4CCN(c5ccc(F)cc5)CC4)n3n2)c1,.,.,.,1.1%,.,.
O=C(O)c1ccccc1SC1CC(=O)N(c2ccccc2)C1=O (stereo unspecified),3.0,-3.7%,8.5,14.1µM*,-43.3%,2.08µM*
Cn1nnnc1SCc1ccc(C(=O)Nc2ccc(Br)cc2)cc1,57.3*,79.8%,47.5*,1.9%,18.3%,-3.3%
Cc1ccc(Cl)cc1-n1c(=O)cc(N2CCN(c3ccc(F)cc3)CC2)[nH]c1=O,.,.,.,-17.9%,.,.
NC(=O)c1ccsc1NC(=O)COC(=O)C1CC2CCCC(C1)C2=O (stereo unspecified),4.5,-0.4%,14.0*,-27.6%,3.2%,10.9%
COc1ccc(Cn2c(O)c(/C=N/NC(=O)c3ccccc3O)c(=O)[nH]c2=O)cc1,19.6,-1.7%,13.0*,?,20.0%,4.7%
CSc1ccc(/C=C/C(=O)OCC(=O)N(C)CCC#N)cc1,31.2*,39.8%,19.9*,5.6%,.,10.6%

# Screening data deposited in PubChem by National Center for Advancing Translational Sciences (NCATS).
